# Screening data as filed in PubChem BioAssay.
# Only some compounds are listed: those with a hit (about 3% of all), similar ones and a draw of the others.
# UbGFP stabilizer = Ubiquitin-GFP Assay | Ubiquitin-GFP reporter cells, proteasome inhibition, GFP fluorescence; response scale: untreated = 0%, 10 µM MG-132 = 100% | Potency, µM (doses to about 45.9 µM), inactives show at the highest dose activation (GFP accumulation), actives largely listed as activators | 67,000 tested, under 10 active | AID 526, 2006; active = well fitted activation curve with a large enough effect, not every such curve was filed as active; inconclusive = small, poorly fitted or top-dose-only effect, or another doubt; inactive = no such curve, though single readings can be large or run the other way; also: potency is read from the fitted curve at half-maximal effect
#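 U2OS cells stably expressing ubiquitin(G76V)-GFP, seeded overnight in 0.5% FBS medium, were exposed to compounds (qHTS, 46 uM to 2.9 nM) for 4 hr at 37 °C. GFP-positive cells were counted by laser cytometry (488 ex/515 em), normalized between basal and 10 uM MG-132.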
# ERK AVP inh = qHTS Assay for Inhibitors of the ERK Signaling Pathway using a Homogeneous Screening Assay; 0.99% of 72,000 active; AID 995, 2007; Potency, µM (titrated, usually from 57.5 µM), without a hit: at the highest dose activity, negative = inhibition, actives largely listed as inhibitors; HEK293-V1b, vasopressin-stimulated pERK AlphaScreen; also: potency is read from the fitted curve at half-maximal effect; % is scaled to controls: 0 for no effect and ±100 for the full control effect; nearly all actives have a fitted effect of over 55% in size
#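 Phosphorylated ERK1/2 detected via AlphaScreen bead proximity in lysates of V1b-expressing HEK293 cells given 25 nM vasopressin for 5 min after 30 min compound exposure (37 °C). AC50 from Hill equation; basal DMSO 0%, vasopressin 100%.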
# Tau filament bind = qHTS Assay for Tau Filament Binding; Potency, µM (highest dose often 57.1 µM), for the others: top-dose activity change, negative = inhibition; AID 596, 2007; 2% of 71,000 active; recombinant tau filaments, thioflavin S fluorescence, 15 h; filaments grown with octadecylsulfate alongside compound; Microtubule-associated protein tau (Homo sapiens), P10636;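 also: potency is read from the fitted curve at half-maximal effect; % is scaled to controls: 0 for no effect and ±100 for the full control effect; actives lower thioflavin S fluorescence by blocking filaments or displacing dye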
#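 Assay mix: 1 uM His-tagged tau, 30 uM sodium octadecylsulfate, thioflavine S dye in HEPES/NaCl/DTT buffer. Compound is added prior to the inducer. Fluorescence after 15 h at 37 C.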
# Hsp90 Hop PPI = qHTS Assay for Disrupters of an Hsp90 Co-Chaperone Interaction; Hsp90 C-terminal peptide / TPR2A (Hop) interaction, human; AlphaScreen TPR2A-His6 binding biotin-Hsp90 C-terminal peptide; Potency, µM (doses to about 57 µM), inactives show at the highest dose activity change, negative = inhibition; 0.44% of 71,000 active; AID 595, 2007; active = well fitted curve in either direction with a large enough effect; inconclusive = small, poorly fitted or top-dose-only effect, or another doubt; also: potency is read from the fitted curve at half-maximal effect; % is scaled to controls: 0 for no effect and ±100 for the full control effect
# Epigenetic mod = qHTS Assay for Epigenetic Modulators. mouse C127i GFP locus derepression, cytometry, 30 h. Potency, µM (series often up to 46.1 µM), for the others: top-dose GFP derepression (activation). 0.09% of 68,000 active. AID 597, 2007; also: % of control where 0% means no effect
#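 Locus derepression in mouse mammary C127i cells whose integrated CMV-GFP reporter is normally silent; GFP expression after 30 h compound treatment was quantified by counting fluorescent cells.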
# HBB splicing = qHTS Assay for Modulators of Hemoglobin Beta Chain Splicing; 0.06% of 65,000 active; Potency, µM (doses to about 46.1 µM), without a hit: at the highest dose activation, hits mostly activators; HBB splicing reporter cell assay, activation; EGFP reporter with mutant IVS2-654 intron; response scale: normalised to 500 nM splice-correcting PNA; AID 925, 2007; also: potency is read from the fitted curve at half-maximal effect; 0% is about no effect
#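 HeLa cells stably expressing EGFP interrupted by mutant beta-globin intron 2 (IVS2-654), 500/well in 2% FCS. Treated with compound for 2 days at 37C. Splicing correction scored as total well GFP intensity (488 nm excitation, 500-520 nm emission); 500 nM antisense PNA served as control.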
# The depositor's hits bear a star; ? = inconclusive; . = not tested or not shown; [ ] = remark or other dose. Unless noted, calls follow the shape of the dose curve; as a rule, active = well fitted curve in the direction sought with a large enough effect; inconclusive = small, poorly fitted or top-dose-only effect, or another doubt; inactive = no such curve, though single readings can be large; an effect the other way counts as inactive or inconclusive.
SMILES,UbGFP stabilizer,ERK AVP inh,Tau filament bind,Hsp90 Hop PPI,Epigenetic mod,HBB splicing
Oc1c(C(Nc2ccccn2)c2ccccn2)ccc2cccnc12 (stereo unspecified),0%,?,-18%,3.2µM*,5µM*,-1%
CCc1nc2oc3ccccc3c(=O)c2c(=O)n1Cc1ccccc1,20%,-1%,2%,-2%,0%,1%
COc1ccc(NC(=O)Nc2ccc3nccnc3c2)cc1,2%[9.17 µM],-25%,3.2µM*,-9%[11 µM],0%,-1%[0.0738 µM]
Cc1ccccc1-c1nc(CS(=O)(=O)CC(=O)Nc2cc(F)ccc2F)c(C)o1,1%,13µM*,-8%,6%,-3%,-2%
COc1ccc(NC(=O)c2cnc(C)cn2)cc1-n1cnnn1,-3%,40µM*,-2%,-1%,3%,0%[57.5 µM]
CCOC(=O)N/N=C1/C[C@@H](O)[C@@H](O)[C@@H]2[C@@H]3C(=O)N(c4cccc(Oc5ccccc5)c4)C(=O)[C@H]3CC[C@@H]12,.,7%[11.5 µM],.,.,.,3%[9.22 µM]
COCCOC(=O)c1c(C)oc2ccc(NS(=O)(=O)c3ccccc3)cc12,-1%,2%,9%,0%,5%,.
N#CC(C#N)=c1ccc2c(c1)N1C3=C(CCCC3)CC3CCCCC31N=2 (stereo unspecified),-4%,2.5µM*,1.6µM*,?,?,21%[57.5 µM]
FC(F)(F)c1cc(-c2ccco2)nc(NCc2cccnc2)n1,8%,?,20µM*,-9%,2%,-2%
O=C1C2C3C=CC(C3)C2C(=O)N1Cc1ccccc1 (stereo unspecified),0%,-36%,40%,-11%,3%,-2%
CN1CCN(C(=O)c2cc3nc(-c4ccc(Cl)cc4)cc(C(F)(F)F)n3n2)CC1,3%[9.17 µM],-21%,2.5µM*,-6%[11 µM],-6%,-2%[0.0738 µM]
O=c1oc2c3c4c(cc2s1)CCCN4CCC3,3%,?,25µM*,-28%,5%,-2%
FC(F)(F)c1cc(CO[C@@H]2CCCN[C@H]2c2ccccc2)cc(C(F)(F)F)c1,-3%,-21%,-12%,-1%,-1%,0%
Nc1nc(CC(=O)O)cs1,.,-6%,-2%,1%,.,0%
Cc1cnc(CNc2ncnc3ccc(-c4ccc(C(=O)N(C)C)cc4)cc23)cn1,-7%,-26%,-6%,1%,0%[9.22 µM],0%
CCOC(=O)CCS(=O)(=O)c1nc(-c2ccccc2)cc(C(F)(F)F)n1,-5%,35%,?,-1%,0%,1%
CN1CCC[C@@H]1c1cccnc1.O=C(O)c1ccccc1O.O=C([OH2+])c1ccccc1O.O=C([OH2+])c1ccccc1O.[Mn],2%[9.17 µM],-19%[11.5 µM],8%[11.4 µM],0%[11 µM],4%[9.22 µM],2%[9.22 µM]
CN(C)C(=O)C1CCN(Cc2c[nH]c3ccccc23)CC1,-2%[9.17 µM],-19%[11.5 µM],14%[11.4 µM],-3%[11 µM],-6%[9.22 µM],0%[9.22 µM]
c1ccc(CNc2ncnc3ccccc23)cc1,-3%,25µM*,2%,2%,-2%,0%[57.5 µM]
Cc1ccc(N2C(=O)c3ccc(N)cc3C2=O)cc1,0%,26%,15%,?,-1%,.
